# Assay results published in PubChem BioAssay AID1851 (National Center for Advancing Translational Sciences (NCATS), 2009).
# Screen size: about 16,000 compounds; about 5,100 (32%) were called active. About 25% were inconclusive and are not listed. Calls follow the shape of the dose curve; as a rule, active = well fitted curve in the direction sought with a large enough effect; inconclusive = small, poorly fitted or top-dose-only effect, or effect the other way; inactive = no such curve, though single readings can be large or run the other way. The list shows a part of the results.
# Target: Cytochrome P450 3A4 (Homo sapiens) (UniProt P08684)
# Test: Cytochrome panel assay with activity outcomes
# Conditions: recombinant CYP, pro-luciferin dealkylation, luminescence, p450-cyp3a4; series mostly up to 57.1 µM
# % is scaled to controls: 0 for no effect and ±100 for the full control effect.
# Cytochrome P450 3A4 (Homo sapiens), sequence (P08684 whole entry, looked up): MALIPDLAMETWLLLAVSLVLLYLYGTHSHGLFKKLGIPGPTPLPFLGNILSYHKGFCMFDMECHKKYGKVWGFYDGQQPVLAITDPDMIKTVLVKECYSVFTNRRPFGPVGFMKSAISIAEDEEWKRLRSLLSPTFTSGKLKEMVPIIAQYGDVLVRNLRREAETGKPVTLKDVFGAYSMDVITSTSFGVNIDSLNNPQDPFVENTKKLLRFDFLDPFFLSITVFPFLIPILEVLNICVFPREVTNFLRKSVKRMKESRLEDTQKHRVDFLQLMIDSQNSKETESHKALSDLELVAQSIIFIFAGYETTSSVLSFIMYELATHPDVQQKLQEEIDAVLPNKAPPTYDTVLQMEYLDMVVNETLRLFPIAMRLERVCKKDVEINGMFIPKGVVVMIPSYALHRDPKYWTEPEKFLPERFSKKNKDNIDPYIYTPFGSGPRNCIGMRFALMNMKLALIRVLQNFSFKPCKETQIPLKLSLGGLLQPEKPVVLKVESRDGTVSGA
Compound,AC50,"activity, negative = inhibition"
COc1ccccc1OCC(=O)NNC(=O)c1cnccn1,–,16% [at 2.29 µM] (inactive)
COc1ccc(NCc2nnc(SCc3ccccc3)n2-c2ccc(OC)cc2)cc1,5.01 µM (active),–
O=C(NN=C1C2CC3CC(C2)CC1C3)c1ccncc1,25.1 µM (active),–
COC(=O)C1CCC(C)(C(=O)Nc2ccccc2)C1(C)C (configuration not stated),–,-9.58% [at 11.4 µM] (inactive)
COc1cccc(-c2cncnc2-n2ccnc2)c1,0.316 µM (active),–
O=C(O)[C@H](Cc1cc(I)c(O)c(I)c1)C1CCCCC1,–,-12.6% [at 11.4 µM] (inactive)
C=C(CC)C(=O)c1ccc(OCC(=O)O)c(Cl)c1Cl,inactive,–
CCn1nnnc1SCC(=O)NC1CCCC1,inactive,–
CCOC(=O)Cc1cc(=O)n2[nH]c(C)c(-c3ccccc3)c2n1,inactive,–
Cc1ccc(Cn2cnc3c(nnn3Cc3ccc(Cl)cc3)c2=O)cc1,3.16 µM (active),–
Nc1cc2c(nc3c4ccccc4c(N)cc3[n+]2-c2cccc3ccccc23)c2ccccc12 (tested in a mixture with another compound),–,-29.5% [at 11.4 µM] (inactive)
CN(C)c1ncc2nc(CCc3ccccc3)c(=O)n(CCc3ccccc3)c2n1,6.31 µM (active),–
CNC[C@H](O)[C@H](O)[C@H](O)[C@H](O)CO,inactive,–
O=C(O)[C@H]1CCCN(CCC=C(c2ccccc2)c2ccccc2)C1,inactive,–
O=C(c1cnccn1)N1CCC2(CCCN(c3ccccc3)C2)CC1,1.58 µM (active),–
O=C(NC1CCCCC1)c1ccc(COCC(F)(F)F)o1,inactive,–

Compound,AC50,"activity, negative = inhibition"
CC1(C)S[C@@H]2[C@H](NC(=O)[C@@H](N)c3ccccc3)C(=O)N2[C@H]1C(=O)O[C@H]1OC(=O)c2ccccc21,1.58 µM (active),–
O=C(Cn1ccc(=O)[nH]c1=O)Nc1ccc(C(=O)O)c(O)c1,–,-4.95% [at 11.4 µM] (inactive)
Cc1cc(C(=O)N/N=C/c2cccc(OC(=O)c3ccco3)c2)n[nH]1,–,7.86% [at 2.29 µM] (inactive)
Cc1ccccc1OCC(=O)NC(=S)Nc1ccc(Br)c(C)n1,inactive,–
CCN(CC(=O)Nc1ccc([N+](=O)[O-])cc1OC)c1ccccc1,12.6 µM (active),–
Cc1cc(C)c(S(=O)(=O)n2ccc(-c3ccc(OCCN(C)c4ccccn4)cc3)n2)c(C)c1,2.24 µM (active),–
CC(=O)NNc1cccc(Cl)n1,inactive,–
O=C(NCCc1ccccn1)c1cc(C(=O)C2CCCCC2)c[nH]1,10 µM (active),–
Cc1sc(NC(=O)c2ccco2)c(C(c2ccncc2)N2CCOCC2)c1C (configuration not stated),3.16 µM (active),–
COc1cccc(N2C(=O)C(CC(=O)Nc3ccccc3)N(C3CCCCC3)C2=O)c1 (configuration not stated),5.01 µM (active),–
COc1ccc2cc(C(=O)Nc3ccc(F)cc3)sc(=O)c2c1OC,–,-4.97% [at 2.29 µM] (inactive)
CN(C)CCN1C(=O)C(O)=C(C(=O)c2cc3ccccc3o2)C1c1cccc(Br)c1 (configuration not stated),–,27.7% [at 2.29 µM] (inactive)
c1ccc2nc(C3=NCCN3)ccc2c1,inactive,–
CC(=O)c1c(O)cc(=O)n(-c2ccccc2)c1-c1ccc(C)cc1,inactive,–
Cc1ccc(SCCCn2cnc3ccccc3c2=O)cc1,11.2 µM (active),–
CC(C)OC(=O)/C(=C\C=C\c1ccccc1)NC(=O)c1ccccc1,inactive,–
